In PubChem BioAssay (Tox21):
Inconclusive results are not listed. The source made the active and inactive calls. Unless noted, the call rests on the fitted dose curve; in most records, active means well fitted curve in the direction sought with a large enough effect in the repeat runs; inconclusive means weak or mixed curves; inactive means no such curve, though single readings can be large; an effect the other way counts as inactive or inconclusive.

Tests used:
[1] = qHTS assay to identify small molecule antagonists of the retinoid acid receptor (RAR) signaling pathway - cell viability counter screen (AID 1159551); further: nearly all actives have a fitted effect of over 35% in size
How it was run: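 Measured by luminescent ATP detection, viability reflects C3RL4 cells treated 6 h at 37 C with test chemicals in the presence of 1 uM (final) retinol.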

[2] = qHTS assay to identify small molecule agonists of the retinoic acid receptor (RAR) signaling pathway (AID 1159553)
How it was run: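 6 hr compound exposure (DMSO vehicle) of overnight-plated C3RL4 RARE-luc cells at 37 C; luminescence quantified after 30 min RT with luciferase reagent.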

[3] = molecular target: Luciferin 4-monooxygenase (Photinus pyralis) (UniProt P08659); assay: qHTS assay to identify small molecule inhibitors of firefly luciferase (AID 1224835); further: series mostly up to about 120 µM; nearly all actives have a fitted effect of over 25% in size
How it was run: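 Quantitative HTS format; KM concentrations of both substrates. Purified P. pyralis FLuc activity quantified from luminescence images.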

[4] = qHTS assay to identify small molecule antagonists of the constitutive androstane receptor (CAR) signaling pathway - cell viability counter screen (AID 1224837); further: series mostly up to about 92 µM; nearly all actives have a fitted effect of over 45% in size
How it was run: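 To flag cytotoxic false antagonists, HepG2 hCAR/CYP2B6-2.2kb cells were treated 23 hr with 15-concentration compound series and 50 nM CITCO at 37 C/5% CO2; CellTiter-Fluor fluorescence was the measured end point.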

[5] = molecular target: Nuclear receptor subfamily 1 group I member 3 (Homo sapiens) (UniProt Q14994); assay: qHTS assay to identify small molecule antagonists of the constitutive androstane receptor (CAR) signaling pathway (AID 1224838);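 further: HepG2 cells stably expressing hCAR with CYP2B6 luciferase reporter stimulated by CITCO; nearly all actives have a fitted effect of over 40% in size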
How it was run: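 Human hepatoma HepG2 cells expressing hCAR and a CYP2B6 promoter (2.2 kb) luciferase construct; compound titration (15 points) with 50 nM CITCO final, 24 h at 37 C/5% CO2; luminescence via ONE-Glo after 30 min at room temperature.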

[6] = molecular target: Nuclear receptor subfamily 1 group I member 3 (Homo sapiens) (UniProt Q14994); assay: qHTS assay to identify small molecule agonists of the constitutive androstane receptor (CAR) signaling pathway (AID 1224839); further: series mostly up to about 92 µM; nearly all actives have a fitted effect of over 15% in size
How it was run: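 A 15-concentration quantitative screen uses HepG2 cells co-transfected stably with human CAR and CYP2B6-2.2kb reporter. Treatment lasts 24 h with 0.75 uM PK11195 final present; ONE-Glo luminescence is the signal.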

[7] = qHTS assay to identify small molecule antagonists of the estrogen related receptor signaling pathway with the pleiotropic PPARgamma coactivator (PGC) from Tox21 10K library - cell viability counter screen (AID 1224840; active means well fitted cell-killing curve with a large enough effect in the repeat runs, not every such curve was filed as active; further: nearly all actives have a fitted effect of over 40% in size)
How it was run: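 Seeded PGC/ERR cells (2,000/well, 6 h, 37 C/5% CO2) get compound by pin tool; 17.5 h incubation at 37 C; CellTiter-Fluor added, 30 min, fluorescence measured.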

[8] = molecular target: Thyrotropin receptor (Homo sapiens) (UniProt P16473); assay: qHTS assay to identify small molecule agonists of the thyroid stimulating hormone receptor (TSHR) signaling pathway (AID 1224843; calls by dose curve; further: nearly all actives have a fitted effect of over 45% in size)
How it was run: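 Using 15 concentrations per compound in triplicate, cAMP production was monitored in TSHR-HEK293 cells after 30 min compound incubation at RT; HTRF reagents followed, with fluorescence intensity recorded after 1 h.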

[9] = qHTS assay to identify small molecule agonists of the hypoxia (HIF-1) signaling pathway - cell viability counter screen (AID 1224844; calls by dose curve; further: nearly all actives have a fitted effect of over 50% in size; further: potency means the concentration at half of the fitted maximal effect)
How it was run: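 HRE-bla ME-180; 0.5% dFBS; cpd 17 h, 37C, 5% CO2; CellTiter-Glo lum., 30 min RT, post-FRET read, same wells.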

[10] = qHTS assay to identify small molecule antagonists of the estrogen related receptor (ERR) signaling pathway from Tox21 library - cell viability counter screen (AID 1224834); further: nearly all actives have a fitted effect of over 30% in size
How it was run: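 Seeded ERR cells were rested 6 h at 37 C/5% CO2 before compounds, positive and negative controls or DMSO were added. Incubation continued for 17.5 h, and viability was then quantified by CellTiter-Fluor fluorescence.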

[11] = qHTS assay to identify small molecule agonists of the constitutive androstane receptor (CAR) signaling pathway - cell viability counter screen (AID 1224836); further: series mostly up to about 92 µM; nearly all actives have a fitted effect of over 45% in size
How it was run: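 Counter screen multiplexed with the CAR reporter readout: HepG2 cells co-transfected with hCAR and the CYP2B6-2.2kb construct receive a 15-concentration compound series and 0.75 uM PK11195 (final), then CellTiter-Fluor fluorescence is read after 23 h.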

[12] = qHTS assay to identify small molecule antagonists of the estrogen related receptor signaling pathway with the pleiotropic PPARgamma coactivator (PGC) from Tox21 10K library (AID 1224841; call rule not given here; further: actives are mostly falling curves and most rising ones were filed inactive; nearly all actives have a fitted effect of over 50% in size; further: potency means the concentration at half of the fitted maximal effect)
How it was run: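 Test chemicals dissolved in DMSO were applied to pre-incubated (6 h) PGC/ERR cells at 2,000 cells/well for an 18 h, 37 C treatment; reporter luminescence was then read using One-Glo.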

[13] = qHTS assay to identify small molecule agonists of the estrogen related receptor signaling pathway with the pleiotropic PPARgamma coactivator (PGC) from Tox21 10K library (AID 1224842); further: nearly all actives have a fitted effect of over 15% in size
How it was run: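 PGC/ERR reporter cells (NTP line) were seeded 2,000 per well, rested 6 h at 37 C/5% CO2, then pin-dosed with compounds in DMSO for 18 h at 37 C; luciferase read by One-Glo luminescence after 30 min at room temperature.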

[14] = qHTS assay to identify small molecule antagonists of the estrogen related receptor (ERR) signaling pathway - cell viability counter screen (AID 1224818); further: series mostly up to about 46 µM
How it was run: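 Compounds dissolved in DMSO were applied to ERR cells seeded at 2,000 per well 6 h earlier. Cell viability followed 17.5 h later via 30-min CellTiter-Fluor fluorescence.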

[15] = qHTS assay to identify small molecule antagonists of the estrogen related receptor (ERR) signaling pathway (AID 1224819;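 further: luminescence from an ERR-driven luciferase reporter measured with One-Glo reagent; series mostly up to about 46 µM; nearly all actives have a fitted effect of over 50% in size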)
How it was run: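 Compounds dissolved in DMSO were pin-transferred onto ERR cells that had been plated 6 h earlier, and cells were then incubated 18 h at 37 C; signal was luciferase luminescence via One-Glo.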

[16] = qHTS assay to identify small molecule agonists of the estrogen related receptor (ERR) signaling pathway (AID 1224820)
How it was run: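 Following a 6 h settling period, 2,000 ERR cells per well receive DMSO-dissolved compounds by pin tool and incubate 18 h at 37 C; agonist activity is scored from One-Glo luminescence read 30 min post-addition.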

[17] = system: estrogen-related receptor alpha (ERRalpha) with PGC-1alpha coactivator, human; assay: qHTS assay to identify small molecule antagonists of the estrogen related receptor signaling pathway with the pleiotropic PPARgamma coactivator (PGC) (AID 1224821; calls by dose curve;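 further: series mostly up to about 46 µM; lower luminescence signal means antagonism of PGC/ERR signalling; nearly all actives have a fitted effect of over 50% in size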)
How it was run: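 Screening used NTP's PGC/ERR cells, dosed via pin tool with compound in DMSO alongside positive and negative controls. After 18 h at 37 C, One-Glo reagent sat 30 min at room temperature before luminescence detection.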

[18] = qHTS assay to identify small molecule antagonists of the estrogen related receptor signaling pathway with the pleiotropic PPARgamma coactivator (PGC) cell viability counter screen (AID 1224822; further: series mostly up to about 46 µM)
How it was run: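 Counter screen for cell viability: PGC/ERR cells, 6 h pre-incubation after plating, 17.5 h compound exposure at 37 C, fluorescence from CellTiter-Fluor after 30 min.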

[19] = qHTS assay to identify small molecule agonists of the estrogen related receptor signaling pathway with the pleiotropic PPARgamma coactivator (PGC) (AID 1224823)
How it was run: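 In this quantitative high-throughput screen, an 18 h, 37 C treatment of PGC/ERR cells with compounds in DMSO preceded a One-Glo luminescence read taken after 30 min at room temperature.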

[20] = qHTS assay to identify small molecule antagonists of the retinoic acid receptor (RAR) signaling pathway (AID 1159552; further: nearly all actives have a fitted effect of over 50% in size)
How it was run: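 Quantitative HTS in C3RL4 RARE-luciferase reporter cells. Compounds were added with 1 uM (final) retinol; luminescence was read after 6 hr.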

Measured: Potency

Chain of Luciferin 4-monooxygenase (Photinus pyralis) (P08659 whole entry, looked up): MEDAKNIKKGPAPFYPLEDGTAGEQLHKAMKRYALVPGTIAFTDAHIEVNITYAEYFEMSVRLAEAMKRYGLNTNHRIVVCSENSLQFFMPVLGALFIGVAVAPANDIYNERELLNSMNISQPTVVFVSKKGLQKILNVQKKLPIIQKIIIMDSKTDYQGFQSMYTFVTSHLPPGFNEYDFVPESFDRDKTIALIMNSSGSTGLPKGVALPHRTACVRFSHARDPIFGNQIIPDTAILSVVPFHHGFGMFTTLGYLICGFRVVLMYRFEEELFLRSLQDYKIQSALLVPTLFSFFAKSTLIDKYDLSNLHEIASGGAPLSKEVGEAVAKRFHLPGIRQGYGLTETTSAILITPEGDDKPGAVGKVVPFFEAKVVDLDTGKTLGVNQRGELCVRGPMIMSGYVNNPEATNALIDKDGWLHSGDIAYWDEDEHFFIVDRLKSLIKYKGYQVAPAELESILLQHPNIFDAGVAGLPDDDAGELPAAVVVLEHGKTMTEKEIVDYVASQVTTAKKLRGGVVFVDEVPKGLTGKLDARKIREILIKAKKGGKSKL
Chain of Nuclear receptor subfamily 1 group I member 3 (Homo sapiens) (Q14994 whole entry, looked up): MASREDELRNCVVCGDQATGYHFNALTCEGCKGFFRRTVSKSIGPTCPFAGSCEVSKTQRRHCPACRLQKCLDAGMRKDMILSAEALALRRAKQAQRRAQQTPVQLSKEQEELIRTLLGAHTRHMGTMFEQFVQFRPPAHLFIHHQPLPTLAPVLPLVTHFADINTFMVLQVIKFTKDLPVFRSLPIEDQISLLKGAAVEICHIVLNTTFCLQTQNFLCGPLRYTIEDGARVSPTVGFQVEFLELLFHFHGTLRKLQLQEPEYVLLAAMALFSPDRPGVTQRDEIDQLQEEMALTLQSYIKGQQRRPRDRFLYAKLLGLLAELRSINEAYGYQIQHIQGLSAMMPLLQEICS
Chain of Thyrotropin receptor (Homo sapiens) (P16473 whole entry, looked up): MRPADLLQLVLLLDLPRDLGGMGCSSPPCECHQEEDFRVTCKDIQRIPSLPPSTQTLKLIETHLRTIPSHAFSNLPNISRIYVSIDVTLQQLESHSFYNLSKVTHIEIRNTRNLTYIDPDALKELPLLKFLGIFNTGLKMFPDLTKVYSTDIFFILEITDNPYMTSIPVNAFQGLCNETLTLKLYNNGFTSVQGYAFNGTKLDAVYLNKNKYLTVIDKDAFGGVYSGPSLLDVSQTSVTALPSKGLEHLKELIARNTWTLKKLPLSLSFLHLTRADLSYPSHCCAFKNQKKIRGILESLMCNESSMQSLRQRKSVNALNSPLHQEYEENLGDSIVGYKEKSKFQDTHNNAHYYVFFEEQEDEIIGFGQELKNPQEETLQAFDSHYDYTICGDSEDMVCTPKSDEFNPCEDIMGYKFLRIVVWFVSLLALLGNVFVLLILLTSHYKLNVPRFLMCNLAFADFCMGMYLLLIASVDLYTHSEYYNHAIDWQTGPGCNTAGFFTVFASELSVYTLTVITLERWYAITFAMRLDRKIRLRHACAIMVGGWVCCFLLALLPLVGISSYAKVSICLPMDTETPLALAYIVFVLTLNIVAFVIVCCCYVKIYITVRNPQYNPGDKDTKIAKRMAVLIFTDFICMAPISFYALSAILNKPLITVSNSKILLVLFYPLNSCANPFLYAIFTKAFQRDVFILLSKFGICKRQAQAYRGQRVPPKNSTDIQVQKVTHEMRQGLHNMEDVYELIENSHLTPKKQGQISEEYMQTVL

CC(Oc1cc(Cl)c(Cl)cc1Cl)C(=O)O (stereo not drawn)
inactive: [1] | [2] | [3] | [4] | [5] | [6] | [7] | [8] | [9]

OCCCl
inactive: [1] | [2] | [10] | [3] | [4] | [5] | [6] | [7] | [9]

O=C(O)COc1cc(Cl)c(Cl)cc1Cl
inactive: [1] | [2] | [10] | [3] | [11] | [4] | [7] | [12] | [13] | [8] | [9]

COc1cc(C[C@@H](C)N)c(OC)cc1Br
inactive: [1] | [2] | [10] | [3] | [11] | [4] | [7] | [13] | [9]
active: [12] 31.5 µM

CCNC(=O)NC(=O)/C(C#N)=N/OC
not listed: [10] | [14] | [15] | [16] | [17] | [18] | [19] | [20]
inactive: all other assays above

N#CC(C#N)=C(C#N)C#N
active: [12] 1.8 µM
inactive: [1] | [2] | [3] | [11] | [4] | [5] | [7] | [13] | [8] | [9]

C#CC(O)(C=CCl)CC (stereo not drawn)
inactive: [1] | [2] | [10] | [3] | [11] | [4] | [7] | [8] | [9]

O=C(O)C(F)(F)C(F)(F)C(F)(F)C(F)(F)C(F)(F)C(F)(F)C(F)(F)C(F)(F)F
active: [9] 8.71 µM
inactive: [1] | [2] | [11] | [4] | [7] | [8]

C[N+](C)(C)CCOC(=O)C(O)(c1ccccc1)c1ccccc1
inactive: [1] | [2] | [10] | [3] | [4] | [7] | [9]

CCCC[N+](CCCC)(CCCC)CCCC
inactive: [1] | [2] | [3] | [11] | [4] | [7] | [13] | [9]

CC(C)(C)NCC(O)c1ccccc1Cl (stereo not drawn)
not listed: [2] | [11] | [20]
inactive: all other assays above

CCOC(=O)c1cncn1C(C)c1ccccc1 (stereo not drawn)
not listed: [6] | [14] | [15] | [16] | [17] | [18] | [19] | [20]
inactive: all other assays above

CN1CC[C@]23c4c5ccc(O)c4O[C@H]2[C@@H](O)C=C[C@H]3[C@H]1C5
inactive: [1] | [2] | [3] | [11] | [4] | [5] | [7] | [13] | [8] | [9]

NNCCO
inactive: [1] | [2] | [10] | [3] | [11] | [4] | [7] | [12] | [13] | [8] | [9]

CC(C)(C#N)C(C)(C)C#N
inactive: [1] | [10] | [3] | [11] | [4] | [5] | [6] | [7] | [12] | [13] | [9]

C=CCOC(=O)C(C)(C)OC(=O)c1cc(-n2c(=O)cc(C(F)(F)F)n(C)c2=O)ccc1Cl
inactive: [1] | [3] | [11] | [4] | [5] | [7] | [13] | [9]

CC(Cl)C(=O)O (stereo not drawn)
inactive: [20] | [2] | [10] | [3] | [11] | [4] | [5] | [6] | [7] | [8] | [9]
